We go through 20 compounds from PubChem BioAssay.

Values without a mark were called inactive. For some of these results: Measured potencies and affinities stand elsewhere. Active and inactive are the calls of the source. Unless noted, how the calls were made is not given here.

A short description of assay [1]: antimalarial activity against Dd2 strain (AID 2302;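 active means growth inhibition above 50% at the single 2 µM test dose, taken to imply half-maximal potency below 2 µM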;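 further: 0% = DMSO untreated growth and 100% = chloroquine plus artemisinin killed control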). The settings on record: P. falciparum Dd2 in RBCs, LDH growth readout, 72 h; at 2 µM; stronger effect = higher value.
Assay [2] can be described thus: HepG2 cytotoxicity, primary screen, cytotoxicity control for P. falciparum antimalarial project, cell-based, ATP luminescence (AID 2303;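 active means inhibition above 50%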;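 further: 0% = DMSO wells and 100% = digitonin-killed cells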). The settings on record: HepG2 viability, 24-48 h, at 10 µM, stronger effect = higher value.
Assay [3] addresses L-lactate dehydrogenase (Plasmodium falciparum (isolate CDC / Honduras)) (UniProt Q27743). Put plainly: PfLDH activity inhibition – cell lysate, 3D7 strain, counter-screen for P. falciparum growth inhibition project (AID 2304).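 Further: 0% = vehicle and 100% = reference inhibitor.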 The following applies: P. falciparum 3D7 crude extract, LDH APAD/NBT absorbance; at 2 µM; stronger effect = higher value. A general note: Counterscreens check selectivity or assay interference.

A short description of assay [4]: inhibition of 3D7 malaria parasite growth – strain 3D7 (AID 2306).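 Further: 0% = DMSO wells and 100% = chloroquine plus artemisinin control wells.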 The following applies: P. falciparum 3D7 erythrocytic growth, LDH absorbance, 72 h; at 2 µM; stronger effect = higher value.
In assay [5] the target is Calcium-dependent protein kinase 1 (Plasmodium falciparum (isolate 3D7)) (UniProt P62344). In words: PfCDPK1 kinase inhibitors, biochemical, TCAMS library (AID 1159585; cut-off not given, nearly all actives have IC50 up to about 0.98 µM;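 further: inhibitors leave more ATP so luminescence rises with inhibition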). The following applies: recombinant PfCDPK1, Kinase-Glo ATP depletion luminescence. (In general: In Kinase-Glo more light means more ATP remaining.)
Assay [6] concerns the target Plasmodium falciparum protein kinase 6 (PK6, PF3D7_1337100) (UniProt Q8IDW1). Put plainly: PfPK6 kinase inhibitors, biochemical, TCAMS library (AID 1159586). The settings on record: recombinant PfPK6, Kinase-Glo ATP depletion luminescence.
The target in assay [7] is Protein kinase 7 (PK7), Plasmodium falciparum 3D7 (PF3D7_0213400) (UniProt Q7YTF7). Put plainly: inhibition of Plasmodium PK7 catalytic activity – biochemical, TCAMS antimalarial set, Kinase-Glo luminescence (AID 1159587). The following applies: recombinant PfPK7, Kinase-Glo ATP depletion luminescence.
Assay [8] addresses Calcium-dependent protein kinase 4 (Plasmodium falciparum (isolate 3D7)) (UniProt Q8IBS5). In words: PfCDPK4 kinase inhibitors, biochemical, TCAMS library (AID 1159588; cut-off not given, nearly all actives have IC50 up to about 0.91 µM). The following applies: recombinant PfCDPK4, Kinase-Glo ATP depletion luminescence.

Chain of Plasmodium falciparum protein kinase 6 (PK6, PF3D7_1337100) (Q8IDW1 1-305): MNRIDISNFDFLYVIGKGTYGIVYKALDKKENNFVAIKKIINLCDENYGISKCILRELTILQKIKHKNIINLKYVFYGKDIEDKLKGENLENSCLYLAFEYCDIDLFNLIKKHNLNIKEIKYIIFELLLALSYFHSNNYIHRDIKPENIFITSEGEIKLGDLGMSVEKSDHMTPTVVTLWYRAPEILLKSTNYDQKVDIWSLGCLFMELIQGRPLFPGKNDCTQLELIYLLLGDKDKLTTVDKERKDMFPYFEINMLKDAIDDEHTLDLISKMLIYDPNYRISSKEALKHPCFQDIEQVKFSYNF
Chain of Protein kinase 7 (PK7), Plasmodium falciparum 3D7 (PF3D7_0213400) (Q7YTF7 1-343): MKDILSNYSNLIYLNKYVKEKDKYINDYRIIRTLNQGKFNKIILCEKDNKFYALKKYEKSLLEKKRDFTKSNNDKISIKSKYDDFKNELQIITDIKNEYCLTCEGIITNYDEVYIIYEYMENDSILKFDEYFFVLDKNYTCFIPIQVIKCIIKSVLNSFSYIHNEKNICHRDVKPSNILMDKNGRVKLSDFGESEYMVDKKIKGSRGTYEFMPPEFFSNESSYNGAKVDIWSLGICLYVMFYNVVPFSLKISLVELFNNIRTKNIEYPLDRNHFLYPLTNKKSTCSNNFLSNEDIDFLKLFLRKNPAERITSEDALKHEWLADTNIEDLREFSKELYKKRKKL
Chain of Calcium-dependent protein kinase 4 (Plasmodium falciparum (isolate 3D7)) (Q8IBS5 whole entry, looked up): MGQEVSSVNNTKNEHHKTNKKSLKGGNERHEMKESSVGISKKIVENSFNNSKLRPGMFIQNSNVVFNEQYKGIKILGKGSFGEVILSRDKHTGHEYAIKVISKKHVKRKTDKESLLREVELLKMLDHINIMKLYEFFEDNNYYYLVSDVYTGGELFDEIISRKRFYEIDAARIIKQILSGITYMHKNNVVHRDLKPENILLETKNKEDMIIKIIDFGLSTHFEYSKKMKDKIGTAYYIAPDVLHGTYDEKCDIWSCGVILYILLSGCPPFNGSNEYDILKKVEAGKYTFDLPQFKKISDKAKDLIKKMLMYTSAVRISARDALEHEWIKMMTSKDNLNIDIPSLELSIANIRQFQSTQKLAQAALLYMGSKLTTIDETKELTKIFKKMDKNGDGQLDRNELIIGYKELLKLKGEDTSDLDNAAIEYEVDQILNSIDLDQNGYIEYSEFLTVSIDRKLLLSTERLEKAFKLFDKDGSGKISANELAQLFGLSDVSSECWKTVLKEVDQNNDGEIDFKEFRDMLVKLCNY
Chain of Calcium-dependent protein kinase 1 (Plasmodium falciparum (isolate 3D7)) (P62344 whole entry, looked up): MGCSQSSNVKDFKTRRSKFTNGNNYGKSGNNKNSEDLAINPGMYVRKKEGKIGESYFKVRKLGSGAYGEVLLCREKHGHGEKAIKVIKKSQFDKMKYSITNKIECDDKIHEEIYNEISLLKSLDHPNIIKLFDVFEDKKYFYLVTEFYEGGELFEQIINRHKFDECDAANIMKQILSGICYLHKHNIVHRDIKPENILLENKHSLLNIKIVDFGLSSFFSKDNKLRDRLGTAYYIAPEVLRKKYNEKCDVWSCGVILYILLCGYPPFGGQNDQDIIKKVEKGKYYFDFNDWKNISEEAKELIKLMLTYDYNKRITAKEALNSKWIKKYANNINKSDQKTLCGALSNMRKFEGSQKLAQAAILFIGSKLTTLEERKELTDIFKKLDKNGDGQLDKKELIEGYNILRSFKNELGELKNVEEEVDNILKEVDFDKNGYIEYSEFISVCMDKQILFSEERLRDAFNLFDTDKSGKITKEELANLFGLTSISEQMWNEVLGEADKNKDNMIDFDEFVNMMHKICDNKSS
Chain of L-lactate dehydrogenase (Plasmodium falciparum (isolate CDC / Honduras)) (Q27743 whole entry, looked up): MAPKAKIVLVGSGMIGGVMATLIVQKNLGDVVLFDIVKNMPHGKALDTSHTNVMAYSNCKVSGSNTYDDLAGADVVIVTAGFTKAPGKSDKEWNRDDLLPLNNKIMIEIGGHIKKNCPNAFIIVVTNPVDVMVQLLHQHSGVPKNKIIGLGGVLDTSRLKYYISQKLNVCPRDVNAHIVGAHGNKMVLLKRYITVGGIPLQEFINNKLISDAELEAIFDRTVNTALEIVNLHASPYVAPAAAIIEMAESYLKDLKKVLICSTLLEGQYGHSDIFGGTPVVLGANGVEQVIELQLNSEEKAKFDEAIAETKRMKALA

As a reminder, the inhibition is the relative decrease from the control value, in per cent. With `CN=C(N)c1ccc(NC(=O)c2ccc(C(=O)Nc3ccc(C(N)=NC)cc3)cc2)cc1`, the growth inhibition is 91% (active) in assay [1] and 96% (active) in assay [4]. The figures for the inhibition in assay [2] and in assay [3] were 6% and 0%, respectively. The outcome in assay [5], in assay [6], in assay [7] and in assay [8] was inactive.
As to `Clc1ccc2c(NCc3ccccc3)ccnc2c1`, the growth inhibition in assay [1] is 100% (active); in assay [4], 101% (active). The inhibition in assay [2] was 40%; in assay [3], 1%. In addition, the result in assay [5], in assay [6], in assay [7] and in assay [8] was inactive.
`CN1CCN(c2ccc3nc(-c4ccc5nc(-c6ccc(O)cc6)[nH]c5c4)[nH]c3c2)CC1`: the values for the growth inhibition in assay [1] and in assay [4] were 100% (active) and 99% (active), respectively. In addition, the inhibition in assay [2] is -11%; in assay [3] it was 3%. In addition, the result in assay [5], in assay [6], in assay [7] and in assay [8] was inactive.
Regarding `CCOc1ccccc1CCNC(C)Cc1ccc(C(=O)Nc2ccc(CC(C)NCCc3cccc(Cl)c3)cc2)cc1` (stereo not given), the growth inhibition was 59% (active) in assay [1] and 97% (active) in assay [4]. Also, the inhibition was 100% (active) in assay [2] and -3% in assay [3]. For the same compound, the outcome in assay [5], in assay [6], in assay [7] and in assay [8] was inactive.
As to `COc1cc2c(cc1C(F)(F)F)N(C(=O)Nc1cc(F)cc(-c3cncnc3)c1)CC2`, the growth inhibition was 52% (active) in assay [1] and 97% (active) in assay [4]. The inhibition was 15% in assay [2] and -5% in assay [3]. Moreover, the result in assay [5], in assay [6], in assay [7] and in assay [8] was inactive.
Turning to `c1cncc(-c2cc(N3CCCCC3)nc(-c3ccncc3)n2)c1`, the values for the growth inhibition in assay [1] and in assay [4] were 46% and 99% (active), respectively. Moreover, the inhibition is 18% in assay [2] and 2% in assay [3]. Further, the outcome in assay [5], in assay [6], in assay [7] and in assay [8] was inactive.
Take `CCc1cn2c3c(cc(C(=O)N[C@@H](Cc4ccccc4)[C@H](O)CNCCOC)cc13)N(C)S(=O)(=O)CC2`: the figures for the growth inhibition in assay [1] and in assay [4] were 56% (active) and 98% (active), respectively. Also, the values for the inhibition in assay [2] and in assay [3] were 7% and -9%, respectively. The result in assay [5], in assay [6], in assay [7] and in assay [8] was inactive.
Turning to `COc1ccc2nc(C)cc(NCc3ccc4ccccc4c3)c2c1`, the growth inhibition is 75% (active) in assay [1] and 101% (active) in assay [4]. The inhibition in assay [2] is 21%; in assay [3], -1%. Also, the result in assay [5], in assay [6], in assay [7] and in assay [8] was inactive.
In the case of `Cc1c(F)cc(C(=O)NC2CC2)cc1-c1ccc2c(c1)c(C)nn2S(=O)(=O)c1cccs1`, the growth inhibition was 92% (active) in assay [1] and 91% (active) in assay [4]. Moreover, the results for the inhibition in assay [2] and in assay [3] were 34% and -3%, respectively. In addition, the outcome in assay [5], in assay [6], in assay [7] and in assay [8] was inactive.
For the compound `O=C(Nc1cccc(-c2cc3ccccc3[nH]2)c1)C1CCN(Cc2ccccc2O)CC1`, the growth inhibition in assay [1] is 25%; in assay [4] it was 95% (active). Besides, the inhibition is 34% in assay [2] and -1% in assay [3]. Further, the result in assay [5], in assay [6], in assay [7] and in assay [8] was inactive.
Turning to `Fc1ccc2nc(-c3ccc(-c4ccc(CN5CCCCC5)cc4)cc3)[nH]c2c1`, the figures for the growth inhibition in assay [1] and in assay [4] were 100% (active) and 98% (active), respectively. For the same compound, the inhibition in assay [2] is 31%; in assay [3] it was -3%. Also, the outcome in assay [5], in assay [6], in assay [7] and in assay [8] was inactive.
Regarding `CC(Nc1ccc2c(c1)OCCO2)C(=O)Nc1cc(C(F)(F)F)ccc1N1CCOCC1` (stereo not given), the growth inhibition in assay [1] is 70% (active); in assay [4], 98% (active). Besides, the values for the inhibition in assay [2] and in assay [3] were -6% and 1%, respectively. The result in assay [5], in assay [6], in assay [7] and in assay [8] was inactive.
Regarding `Cc1cc2c(cc1C(F)(F)F)N(C(=O)Nc1cc(OCCN(C)C)cc(C(F)(F)F)c1)CC2`, the growth inhibition in assay [1] is 19%; in assay [4] it was 101% (active). Moreover, the inhibition was 16% in assay [2] and 0% in assay [3]. Further, the result in assay [5], in assay [6], in assay [7] and in assay [8] was inactive.
For the compound `CC(=O)Nc1ccc(CN(Cc2cccc(OC(C)(C)C)c2)Cc2ccc3c(c2)OCCO3)cc1`, the growth inhibition in assay [1] was 96% (active); in assay [4], 95% (active). For the same compound, the inhibition is -10% in assay [2] and 8% in assay [3]. For the same compound, the outcome in assay [5], in assay [6], in assay [7] and in assay [8] was inactive.
As for `CC(C)Cn1c(Sc2ccc(C#N)c([N+](=O)[O-])c2)nnc1-c1cccs1`, the results for the growth inhibition in assay [1] and in assay [4] were 32% and 90% (active), respectively. In addition, the inhibition in assay [2] is 9%; in assay [3] it was 5%. The outcome in assay [5], in assay [6], in assay [7] and in assay [8] was inactive.
With `Cc1ccc(CNC(=O)[C@H](Cc2ccccc2)Nc2ccnc(NCC3CCCCC3)n2)cc1`, the growth inhibition was 61% (active) in assay [1] and 92% (active) in assay [4]. The figures for the inhibition in assay [2] and in assay [3] were 84% (active) and -2%, respectively. The outcome in assay [5], in assay [6], in assay [7] and in assay [8] was inactive.
For the compound `COc1ccc2nccc([C@@H](O)CN3CCC(NC(=O)/C=C/c4ccc(F)c5ccccc45)CC3)c2c1`, the growth inhibition in assay [1] is 75% (active); in assay [4], 100% (active). In addition, the figures for the inhibition in assay [2] and in assay [3] were 37% and 0%, respectively. Besides, the result in assay [5], in assay [6], in assay [7] and in assay [8] was inactive.
On to `Cc1nc(N)nc(N)c1OCCCCOc1ccccc1`, for which the growth inhibition in assay [1] was 4%; in assay [4], 94% (active). The values for the inhibition in assay [2] and in assay [3] were 62% (active) and -1%, respectively. Moreover, the outcome in assay [5], in assay [6], in assay [7] and in assay [8] was inactive.
In the case of `Cc1cc(NN=Cc2ccc(F)cc2)c2cccc(C)c2n1`, the results for the growth inhibition in assay [1] and in assay [4] were 99% (active) and 100% (active), respectively. Moreover, the inhibition in assay [2] was 7%; in assay [3] it was -6%. The result in assay [5], in assay [6], in assay [7] and in assay [8] was inactive.
On to `COc1ccc2c(NN=Cc3ccccc3)ccnc2c1`, for which the values for the growth inhibition in assay [1] and in assay [4] were 98% (active) and 101% (active), respectively. Also, the values for the inhibition in assay [2] and in assay [3] were 18% and -5%, respectively. In addition, the outcome in assay [5], in assay [6], in assay [7] and in assay [8] was inactive.
